# Assay outcomes from PubChem.
# ClpP mod – qHTS Assay for Activators of ClpP | ATP-dependent Clp protease proteolytic subunit (Bacillus subtilis (strain 168)), P80244 | purified B. subtilis ClpP, FRET peptide cleavage, 20 min | Potency, µM (top dose mostly 57.5 µM), inactives show top-dose activity change, negative = active | 1.9% of 340,000 active | AID 651965, 2013; active means well fitted falling curve with a large enough effect; inconclusive means small, poorly fitted or top-dose-only effect; inactive means no such curve, though single readings can be large or run the other way; further: potency means the concentration at half of the fitted maximal effect; the source files actives as falling curves though it sought activators and does not explain the sign; nearly all actives have a fitted effect of over 65% in size
# Target sequence (P80244 whole entry, looked up): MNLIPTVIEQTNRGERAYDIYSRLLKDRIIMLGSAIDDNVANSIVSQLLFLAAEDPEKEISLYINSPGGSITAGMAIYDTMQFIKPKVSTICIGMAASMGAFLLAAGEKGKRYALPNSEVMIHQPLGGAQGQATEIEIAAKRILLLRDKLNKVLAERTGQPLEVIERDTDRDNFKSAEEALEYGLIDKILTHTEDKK
#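 ClpP 10 microg/mL final, pH 8 Tris/KCl buffer with BSA, glycerol, Tween-20; compound pinned in; FRET-FV substrate; RT 20 min; Ex320/Em430; ΔFRET vs ADEP 5.8 microM, DMSO, no enzyme.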
# uPA generation – inhibitors of cell surface uPA generation | 0.31% of 330,000 active | Potency, µM (doses to about 38.3 µM), without a hit: top-dose activity change, negative = inhibition, most hits filed as inhibitors | AID 540303 | cell surface uPA generation assay, qHTS; active means well fitted inhibition curve with a large enough effect; inconclusive means small, poorly fitted or top-dose-only effect; inactive means no such curve, though single readings can be large or run the other way; tested in mouse RAW 264.7 cells; further: potency means the concentration at half of the fitted maximal effect; on the % scale 0 is the no-effect control and ±100 the full control effect; nearly all actives have a fitted effect of over 55% in size
# TCR act – activates T cell receptor signaling | primary human leukocytes, anti-CD3, IL-2 HTRF, 48 h | Potency, µM (series often up to 9.22 µM), inactives show at the top dose activation of IL-2 secretion, hits mostly activators | 330,000 tested, under 10 active | AID 504894; further: % of control where 0% means no effect
#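 Primary human leukocytes were stimulated with a-CD3 beads plus compounds for 48 hr without co-stimulation; secreted IL-2 was quantified by HTRF using a-IL-2-K (europium cryptate) and a-IL-2-d2, excited at 320nm with acceptor emission read at 665nm.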
# Sfp inh – inhibitors of Bacillus subtilis Sfp phosphopantetheinyl transferase. 3.5% of 310,000 active. Biochemical Sfp PPTase activity, qHTS. Potency, µM, without a hit: largest response in the series, negative = inhibition, usual class: inhibitors. AID 1490;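 further: the enzyme is Sfp with the accession as filed and its product quenches rhodamine fluorescence; potency means the concentration at half of the fitted maximal effect; 0% = enzyme reaction without inhibitor and -100% = no enzyme wells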
#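 Step 1, compound plus 15 nM Sfp-PPTase, 15 min, room temperature. Step 2, add rhodamine-CoA (5 uM) and BHQ-2-YbbR (12.5 uM). Step 3, read 525/598 nm fluorescence at 0 and 30 min.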
# * = called active by the depositor; ? = inconclusive; · = no result given; ! = repeats disagree; [ ] = another dose, or the depositor's remark. Hits are enriched below; roughly 4.2% of the tested compounds scored in any of these assays. Unless noted, the call rests on the fitted dose curve; in most records, active means well fitted curve in the direction sought with a large enough effect; inconclusive means small, poorly fitted or top-dose-only effect, or another doubt; inactive means no such curve, though single readings can be large; an effect the other way counts as inactive or inconclusive.
SMILES,ClpP mod,uPA generation,TCR act,Sfp inh
C(=C\c1ccccc1)/CN1CCN(CCOC(c2ccccc2)c2ccccc2)CC1,·,·,·,56.2µM*
CCCCNC(=O)Oc1c(Br)cc2sc(=O)oc2c1Br,·,·,·,11.2µM*
O=C1CC2OCC=C3CN4CC[C@@]56c7ccccc7N1C5C2C3CC46 (stereo partly specified),·,·,·,6.6%
COc1cc(OC)cc(-c2sc3ccc(OC)cc3c2-c2ccc(OCCN3CCOCC3)cc2)c1,8.91µM*,9.9%,9.1%[46.1 µM],·
O=C1NC(=O)N(c2ccccc2)C(=O)/C1=C/c1ccc2c(c1)Cc1ccccc1-2,·,·,·,50.1µM*
COc1cc2c(ccc3c4cc(OC)c(OC)cc4c[n+](C)c23)cc1O,0.2%,-11.2%,-0.8%,·
CON(C)C(=O)Nc1ccc(Cl)cc1,-5.5%,0.5%,3.4%,-6.7%
O=C1NC(=O)C(=Cc2ccc(Sc3ccccc3)o2)C(=O)N1,·,0.1%,6.4%,25.1µM*
COc1cccc(-c2sc3ccccc3c2-c2ccc(OCCN3CCOCC3)cc2)c1,31.6µM*,-11.5%,0.1%,·
c1ccc(-c2nc(N3CCOCC3)s[n+]2-c2ccccc2)cc1,-3.2%,2.1%,-3.4%[46.1 µM],7.94µM*
CCn1c(O)c(C(c2ccccn2)c2c(O)n(CC)c(=S)[nH]c2=O)c(=O)[nH]c1=S,-1.7%,1.4%,·,50.1µM*
C[C@H]1O[C@@H](O[C@H]2[C@@H](O)C[C@@H](O[C@H]3[C@@H](O)C[C@H](O[C@H]4CC[C@@]5(C)[C@H](CC[C@@H]6[C@@H]5CC[C@]5(C)[C@@H](C7=CC(=O)OC7)CC[C@]65O)C4)O[C@@H]3C)O[C@@H]2C)C[C@H](O)[C@@H]1O,0.6%,·,·,·
Nc1cncc(C(=O)O)c1,·,6.0%,8.5%,79.4µM*!
Oc1ccc2[nH]cc(CCCCN3CC=C(c4ccccc4)CC3)c2c1,·,·,·,3.8%
CCOC(=O)c1ccccc1N,4.2%,18.0%,-0.7%,·
CNC(=O)COC(=O)c1ccc(-c2nc3ccccc3s2)s1,6.31µM*,3.6%,-0.6%,19.1%
CN(C(=O)Cc1ccc(Cl)c(Cl)c1)C(CN1CCCC1)c1cccc(N=C=S)c1 (stereo unspecified),·,·,·,44.7µM*
O=C1NC(=O)C(=Cc2ccc(-c3ccc(Cl)cc3)o2)C(=O)N1,3.2%,-6.0%,5.6%,20µM*
CNC(=O)Oc1ccc(-c2cn3cc(C)ccc3n2)cc1,12.6µM*,-11.3%,2.7%[46.1 µM],-0.6%
CN1C(=O)/C(=C/c2ccc(N3CCCCCC3)o2)C(=O)NC1=S,0.9%,-1.8%,-5.2%[46.1 µM],50.1µM*
O=C(N=Nc1c(O)[nH]c(=O)[nH]c1=O)C1COc2cc3ccccc3cc2O1 (stereo unspecified),·,5.6%,-4.2%,56.2µM*
COc1ccc(-n2c(CN3CCOCC3)nc3ccccc3c2=O)c(OC)c1,-1.2%,-0.5%,3.9%,1.7%
C[N+]1(C)C2CC[C@H]1CC(OC(=O)C(CO)c1ccccc1)C2 (stereo partly specified),0.6%,-1.1%,3.7%,·
ClCCN(CCCl)c1ccc(/C=C/c2sc3ccccc3[n+]2CCCCI)cc1,3.8%,·,·,·
CC1CCOC(=O)C=CC=CC(=O)OC2CC3OC4C5OC5(C)C(O)CC4(COC(=O)C1O)C2(C)C31CO1 (stereo unspecified),-10.4%,-12.6%,-3.3%,·
SMILES,ClpP mod,uPA generation,TCR act,Sfp inh
c1ccc(CNCCc2ccc3c(c2)OCO3)nc1,2.0%,-7.2%,-0.8%[46.1 µM],-3.8%
Cn1c(=O)oc2cc(S(=O)(=O)NCc3cccnc3)ccc21,·,-0.5%,-2.5%,79.4µM*
CCN1CCN(c2ccc([N+](=O)[O-])cc2C=C2C(=O)NC(=O)NC2=O)CC1,0.6%,2.8%,-5.3%[46.1 µM],44.7µM*
CC1(C)C(=O)C=C[C@@]2(C)C1=C(O)C(=O)[C@@]1(C)C2CC[C@@]2(C)C(c3ccoc3)C[C@H]3O[C@@]321 (stereo partly specified),·,·,·,-16.9%
O=C(NCCCN1CC1)Nc1cccc2ccccc12,25.1µM*,-0.7%,-1.6%,·
CCc1cccc(C)c1N(C(=O)CCl)C(C)COC (stereo unspecified),·,·,·,13.4%
N[C@@H](CSCCCO)C(=O)O,·,·,·,50.1µM*
Cc1sc(-n2c(C)cc(C=C3C(=O)NC(=O)NC3=O)c2C)c(C#N)c1C,·,2.8%,0.4%[46.1 µM],50.1µM*
CCCCC/C=C\C/C=C\C/C=C\C/C=C\CCCC(=O)NCC(=O)O,·,·,·,79.4µM*!
CN1CCN2c3ccc(N)cc3CC3(C(=O)NC(=O)NC3=O)C2C1 (stereo unspecified),·,-1.8%,12.2%,22.4µM*
Nn1c(COc2ccc(Cl)cc2)n[nH]c1=S,-2.7%,-0.7%,7.2%,35.5µM*
COP(=S)(OC)SCn1nnc2ccccc2c1=O,0.3%,·,-1.1%,22.4µM*
Cn1c(O)c(C=Nc2ccccc2)c(=O)n(C)c1=O,-1.3%,-6.6%,0.5%,8.3%
O=C1CC(N2CCC(n3c(=O)[nH]c4ccccc43)CC2)C(=O)N1c1ccc(F)cc1 (stereo unspecified),1.1%,7.5%,3.2%,12.5%
COc1ccccc1-n1c(O)c(/C=C2\C=Nc3ccccc32)c(=O)[nH]c1=O,1.7%,10.2%,1.4%,?
C[C@H](NC(=O)[C@@H](N)Cc1ccc(O)cc1)C(=O)NCC(=O)N(C)[C@@H](Cc1ccccc1)C(=O)NCCO,·,·,·,4.6%
COc1ccc2sc(-c3ccccc3OC)c(-c3ccc(OCCN4CCOCC4)cc3)c2c1,28.2µM*,-6.9%,7.6%[46.1 µM],·
CCCCCCCCCCCCCC(=O)O[C@@H]1[C@@H](C)[C@@]2(O)[C@H](C=C(CO)C[C@]3(O)C(=O)C(C)=C[C@@H]23)[C@@H]2C(C)(C)C12OC(C)=O (stereo partly specified),·,·,·,7.2%
CC(O)C1C=CC=CC(=O)OC2CC3OC4C5OC5(C)C(O)CC4(COC(=O)C(O)C(C)CCO1)C2(C)C31CO1 (stereo unspecified),31.6µM*,-12.0%,-2.3%,·
O=C(NCc1nc2ccccc2[nH]1)C1=C[C@@H](c2ccc(C(F)(F)F)cc2)C[C@@H](OCc2ccc(CO)cc2)O1,-2.4%,?,0.6%,·
CC(=O)NC(Cc1ccc(N(CCCl)CCCl)cc1)C(=O)NC(C(=O)O)C(C)C (stereo unspecified),·,-2.8%,-4.5%,8.0%
COc1ccc2c(c[n+](C)c3c4cc5c(cc4ccc23)OCO5)c1OC,·,·,·,50.1µM*
CCCCC/C=C\C/C=C\C/C=C\C/C=C\CCCC(=O)NCCO,·,·,·,44.7µM*!
COc1cc(N2CCOCC2)ccc1/C=C1\C(=O)NC(=O)N(Cc2ccc3c(c2)OCO3)C1=O,-17.8%,3.1%,·,?
Cc1cc(C=C2C(=O)NC(=O)NC2=O)c(C)n1-c1cccnc1,·,-2.9%,2.2%,-13.1%
Cc1ccc(Cl)cc1N1CCN(C(=O)c2cn(C)c(=O)c3c2c2ccccc2n3C)CC1,28.2µM*,?,·,9.9%
C[C@]12C/C(=C/O)C(=O)C[C@@H]1CC[C@@H]1[C@@H]2CC[C@@]2(C)[C@H]1CC[C@]2(C)O,·,·,·,1.3%
COC(=O)C12CCc3c(ccc4cc(OC)ccc34)C1=CC(=O)C2 (stereo unspecified),28.2µM*,2.0%,-7.3%,·
CCCCCCC(C)(C)c1cc(OC)c2c(c1)OC(C)(C)[C@@H]1CC=C(C)C[C@@H]21,·,·,·,34.0%
